Bioassay records (PubChem BioAssay)
Pf growth 96h: Primary qHTS for delayed death inhibitors of the malarial parasite plastid, 96 hour incubation; P. falciparum luciferase reporter growth, 96 h; 6.9% of 320,000 active; AID 504834, 2011; Potency, µM (top dose mostly 28.7 µM), without a hit: top-dose activity change, negative = inhibition, most hits filed as inhibitors; note: potency is the fitted concentration of half-maximal effect; % is set by controls: 0 for no effect and ±100 for the full control effect
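Two parasite generations (96 h, 37 C, 5% CO2) of compound exposure in infected erythrocytes (0.05% parasitemia, 2% hematocrit). Luciferase-reporter P. falciparum; decreased luminescence indicates inhibited growth, aimed at apicoplast-acting delayed death.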
NS1 inh: qHTS Assay for Inhibitors of Influenza NS1 Protein Function. Potency, µM (highest dose often 46.1 µM), without a hit: at the highest dose activity, positive = more growth. 0.4% of 270,000 active; calls by dose curve; note: potency is the fitted concentration of half-maximal effect; actives are rising curves; nearly all actives have a fitted effect of over 50% in size
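Read-out: OD600 growth recovery of NS1-expressing budding yeast. Cells grown overnight at 30C in -URA glucose medium, washed, resuspended and diluted 1:100 in 2% galactose assay medium, pH 6.0. Same strain lacking NS1 served as positive control.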
Pf growth 48h: Primary qHTS for delayed death inhibitors of the malarial parasite plastid, 48 hour incubation | AID 504832, 2011 | P. falciparum luciferase growth in erythrocytes, 48 h | Potency, µM (highest dose often 28.7 µM), for the others: at the top dose activity change, negative = inhibition, most hits filed as inhibitors | 5.9% of 310,000 active; note: potency is the fitted concentration of half-maximal effect; % is set by controls: 0 for no effect and ±100 for the full control effect
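A one-generation exposure of luciferase-tagged malaria parasites in RPMI 1640/Albumax erythrocyte culture, 37 C and 5% CO2. Inhibition is inferred from decreased luminescence after adding detection reagent.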
Shiga inhibitor: A qHTS for Small Molecule Inhibitors of Shiga Toxin | Vero cells, Shiga toxin protein synthesis inhibition reporter | inhibition, % at 38.7 µM | 9.2% of 290,000 active | AID 2315, 2010; in the data active = inhibition mostly above about 28%, no sharp cut-off; inactive = mostly below about 43%; note: 0% is about no effect
Cycloheximide cs: Cycloheximide Counterscreen for Small Molecule Inhibitors of Shiga Toxin; cell reporter, cycloheximide protein synthesis inhibition counterscreen; max response, %; 12% of 300,000 active; in the data active = max response mostly above about 13%, no sharp cut-off; inactive = mostly below about 14%; note: read at 38.3 µM for the half of the compounds with a filed dose; 0% is about no effect
Sm TGR inh: qHTS Assay for the Inhibitors of Schistosoma Mansoni Peroxiredoxins; Schistosoma mansoni thioredoxin glutathione reductase (TGR), Q962Y6; 3% of 360,000 active; purified TGR, DTNB reduction, TNB absorbance 405 nm; AID 485364, 2010; Potency, µM (highest dose often 114 µM), inactives show top-dose activity change, negative = inhibition, usual class: inhibitors; note: potency is the fitted concentration of half-maximal effect; % is set by controls: 0 for no effect and ±100 for the full control effect; nearly all actives have a fitted effect of over 60% in size
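Kinetic colorimetric format: TGR-catalysed, NADPH-driven DTNB reduction monitored via TNB absorbance. Enzyme dispensed at 20 nM; compound exposure 15 min at room temperature before reaction start.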
An asterisk follows results filed as active; ? = inconclusive; / = no result shown. Shown are actives, neighbours in structure and some others; about 21% of the full set was active somewhere. Unless noted, calls come from the whole dose curve; as a rule, active = well fitted curve in the direction sought with a large enough effect; inconclusive = small, poorly fitted or top-dose-only effect, or another doubt; inactive = no such curve, though single readings can be large; an effect the other way counts as inactive or inconclusive.

SMILES	Pf growth 96h	NS1 inh	Pf growth 48h	Shiga inhibitor	Cycloheximide cs	Sm TGR inh
CCc1ccccc1NC(=O)CCNS(=O)(=O)c1ccc2c(c1)CCN2C(=O)C1CC1	/	/	/	/	/	0.8%
CN(C)c1ccc(-c2cc(O)c3ncccc3c2)cc1	5.22µM*	/	3.7µM*	/	/	2.6%
CC(CO)Nc1nc(SCc2ccccc2)nc2sc3c(c12)CCC3 (stereo not drawn)	7.38µM*	5.6%	?	-2.0	12.8	-30.1%
CCOC(=O)c1ccc(NC(=O)CC2Nc3cc(C)c(C)cc3NC2=O)cc1 (stereo not drawn)	/	/	/	/	/	-4.8%
CCOC(=O)c1ccc(NC(=O)C2(c3ccc(OC)cc3)CCOCC2)cc1	69.5%	-12.9%	9.1%	-19.2	-1.3	3.6%
O=C(c1cccs1)n1nc(-c2ccccc2)nc1NCc1ccco1	?	-49.1%	25.0%	6.9	-3.7	1.8%
O=C1C=CC(=O)N1c1ccc(OC(F)F)cc1	9.28µM*	-30.1%	5.4%	-14.1	-3.1	0.355µM*
CCN1/C(=C\C=C2\C(=O)N(C)C(=S)N2C)Sc2ccccc21	?	/	17.3%	62.5*	27.6*	2.8%
CC(OC(=O)C(C)Oc1ccccc1)C(=O)Nc1ccc(S(=O)(=O)N2CCCCC2)cc1 (stereo not drawn)	?	/	-29.9%	/	/	0.3%
CC(=O)Nc1ccc(S(=O)(=O)N2CCC3(CC2)OCCO3)cc1	9.28µM*	-7.5%	19.8%	13.9	15.3	2.5%
O=C(c1ccccc1)N1CCc2cc(CNS(=O)(=O)c3ccc(Cl)s3)ccc21	/	/	/	/	/	8.2%
O=C(O)CN1C(=O)CC(c2ccccc2)CC1=O	?	-4.0%	21.1%	-3.6	-2.4	-18.0%
O=C(NNC(=S)NC(=O)c1cccc([N+](=O)[O-])c1)c1ccc(O)cc1	25.0%	-2.8%	22.5%	53.3*	31.9*	-16.5%
CN(CCOc1ccc(Cl)cc1)C(=O)c1cc([N+](=O)[O-])ccc1N1CCOCC1	?	/	-11.4%	/	/	-1.7%
COc1cc(OC)c2c(c1C(CCN1CCN(c3ccccc3)CC1)c1ccc(N(C)C)cc1)OC(=O)CC2c1ccc(N(C)C)cc1 (stereo not drawn)	/	/	/	2.6	2.1	/
COc1ccc(-c2cnc(SCC(=O)Nc3ccc4c(c3)OCO4)n2Cc2ccco2)cc1	/	-55.7%	/	24.7	13.8*	-23.7%
O=S(=O)(O)c1cc(O)c2c(O)c(N=Nc3cccc4ccccc34)c(S(=O)(=O)O)cc2c1	/	-0.3%	/	/	/	/
CN1CCN(c2ccc(-c3cc(O)c4ncccc4c3)cc2)CC1	2.62µM*	/	2.62µM*	/	/	-4.4%
Cc1ccc(NC(=O)c2ccc3c(=O)n4nc(Nc5ccccc5C)sc4nc3c2)cc1C	/	/	/	/	/	-0.1%
COc1ccc(N2C(=O)NC(=O)/C(=C/c3ccc(N4CCOCC4)cc3)C2=O)cc1	-7.7%	/	0.0%	15.0	2.3	-8.4%
CCN(CC)C(=O)C(=O)N/N=C/c1cccs1	0.0%	10.6%	38.7%	-1.1	7.7	-17.1%
Cc1ccc(NC(=O)c2cnc(SCC(=O)N3CCOCC3)n(C)c2=O)cc1	/	/	/	/	/	1.4%
CCOC(=O)C1CCN(C(=S)NC(=O)c2cccs2)CC1	1.6%	0.2%	?	47.2	29.0*	0.0%
Cc1c(/C=N/NC(=O)c2ccc(Br)o2)cnn1C	0.0%	6.2%	74.3%	57.2*	38.5*	-2.7%
Cn1cccc1C(=O)NCCc1ccc(Cl)cc1	86.6%	-1.7%	75.2%	124.8*	46.1*	-21.7%
SMILES	Pf growth 96h	NS1 inh	Pf growth 48h	Shiga inhibitor	Cycloheximide cs	Sm TGR inh
CCOc1cc(C(C(=O)NCC2CCCO2)N(C(=O)Cn2nnc3ccccc32)c2ccc(OC)c(OC)c2)ccc1O (stereo not drawn)	?	-0.9%	9.1%	-12.7	-3.0	31.6µM*
CCOc1ccc(N(Cc2cc3ccc(C)cc3[nH]c2=O)C(=O)COC)cc1	?	-10.8%	-10.1%	28.9	24.3*	3.9%
CCCOc1ccc(/C=N/Nc2ccccc2[N+](=O)[O-])c(OCCC)c1	0.0%	3.2%	?	14.3	27.9*	-10.5%
CC(C)c1ccc(CN(C(=O)c2cc3ccccc3oc2=O)C2CCS(=O)(=O)C2)cc1 (stereo not drawn)	/	-2.1%	3.1%	-0.9	14.7	-13.6%
CC(C(=O)NCc1cccc(Cl)c1)N1C(=O)c2ccccc2C1=O (stereo not drawn)	7.4%	15.5%	18.3%	-9.6	-1.9	2.3%
Cc1cc(C)nc(SCC(=O)Nc2ccc(S(=O)(=O)Nc3ncccn3)cc2)n1	20.0%	-47.1%	?	74.9*	35.4*	-5.1%
Cn1c(C(=O)NCCC2=CCCCC2)cc2c(=O)n3ccccc3nc21	6.57µM*	2.1%	72.5%	10.6	2.5	-20.6%
CC1CCc2c(sc(NS(=O)(=O)c3ccccc3)c2C(=O)OC(C)C)C1 (stereo not drawn)	-25.5%	-3.7%	-24.2%	-2.7	-2.4	-18.1%
Cc1ccc(C)n1-c1ccc(C(=O)O)cc1	-15.1%	17.9%	/	18.3	5.7	17.8µM*
CC1CN(S(=O)(=O)c2cccc(C(=O)NCC3COc4ccccc4O3)c2)CC(C)O1 (stereo not drawn)	?	/	?	/	/	-0.1%
Cn1cccc1C(=O)NCCc1ccccc1	229.1%	-7.3%	180.1%	51.3*	23.5*	0.4%
CCOc1ccc(NC(=O)CN(C)C(=O)C2CCCO2)cc1OCC (stereo not drawn)	33.6%	/	-5.8%	/	/	-13.1%
Nc1nc2ccccc2n1C(=O)c1cccs1	14.9%	/	0.0%	91.3*	50.6*	9.1%
O=C1c2cccnc2C(=O)N1CO	0.0%	-3.9%	29.2%	1.4	1.6	?
Cc1cc(C)cc(N=Cc2c(O)c3ccccc3oc2=O)c1	?	/	-13.0%	12.2	14.8	3.0%
COCc1[nH]c(=S)[nH]c(=O)c1C	2.6%	-0.1%	5.9%	8.7	-0.9	6.8%
CCOC(=O)N1CCN(C(=O)C2CCCN(c3nc4ccc(OCC)cc4s3)C2)CC1 (stereo not drawn)	-15.0%	-30.6%	?	29.9*	13.4	-22.9%
COc1ccc(C2=Nn3c(nnc3-c3ccccc3C)SC2)cc1OC	/	/	/	2.2	-3.1	/
COc1ccc(OC)c(Nc2ncnc3sccc23)c1	29.2%	4.0%	-19.6%	18.5	15.0*	-0.8%
CCC1(CC)NC(=O)N(CC(=O)OCc2nc3cc(C(=O)OC)ccc3c(=O)[nH]2)C1=O	0.0%	/	?	/	/	-14.5%
O=C(Nc1ccc2[nH]c(=S)sc2c1)c1ccccc1	90.6%	-5.4%	98.9%	0.0	1.0	1.3%
CC(=O)CC(C)(C)Nc1nc2ccc([N+](=O)[O-])cc2o1	33.5%	0.8%	30.4%	48.6	12.6	-10.2%
COc1ccc(N2CCN(CCC(O)c3ccc4ccccc4c3)CC2)cc1 (stereo not drawn)	-14.1%	0.3%	3.29µM*	8.7	1.0	-19.2%
Cc1ccc(C)c(SCC(=O)OCC(=O)c2ccco2)c1	0.1%	-10.8%	-4.5%	23.8	-1.4	39.8µM*
